# Test results from PubChem BioAssay AID463215 (Sanford-Burnham Center for Chemical Genomics, 2010).
# Screen size: about 4,600 compounds; about 2,900 (63%) were called active.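 How the source made its calls: active means inhibition of yeast growth at or above a set limit in either of two replicates at 10 µM; inactive means the rest.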 So high a share suggests a set chosen from earlier hits. The full list was thinned out, with actives kept by preference.
# Experiment: growth inhibitors of wild-type TIM10 yeast, confirmation, counter-screen for tim10-1 synthetic lethality project, single concentration, luminescence, S. cerevisiae (AID 463215);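 further: isogenic wild-type TIM10 control yeast grown in succinate dextrose medium; this counterscreen used the strain with wild-type TIM10; 0% = yeast with DMSO and 100% = medium wells lacking yeast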
# Conditions: S. cerevisiae tim10 strain growth, BacTiter-Glo luminescence, 24 h; at 10 µM; active compounds read high
row,Structure (SMILES),inhibition
1,COc1cccc(N2C(=O)NC(=O)/C(=C\c3ccc([N+](=O)[O-])s3)C2=O)c1,39.2% (active)
2,O=C1NC(=O)N(c2ccccc2)C(=O)/C1=C/c1ccc([N+](=O)[O-])s1,40% (active)
3,Cc1ccc(-c2nc3ccccc3c(=O)n2-c2ccc(Br)cn2)cc1,46.5% (active)
4,C/C(=N/O)c1ccc2ccc3ccccc3c2c1,42.5% (active)
5,Cc1cc2ccccn2c1C(C[N+](=O)[O-])c1c(F)cccc1Cl (stereo not given),36.1% (active)
